From PubChem BioAssay (NCATS)
Values joined by “and” are separate entries in the source; they are usually repeats but may differ in a detail not shown here. Equal entries are not always repeated. Records with an inconclusive call do not appear. Where a call stands in place of a potency, no number is given. Values without a mark were called inactive. Active and inactive are the calls of the source. Calls follow the shape of the dose curve; as a rule, active = well fitted curve in the direction sought with a large enough effect; inconclusive = small, poorly fitted or top-dose-only effect, or another doubt; inactive = no such curve, though single readings can be large; an effect the other way counts as inactive or inconclusive.

How the values were obtained:
Es-2 = assay: Primary qHTS to identify gynecologic anti-cancer compounds using libraries of approved drugs and bioactive compounds (AID 1345084); conditions: Gynecologic cancer cell panel viability, ATPlite luminescence, 48 h; series mostly up to 57.5 µM; also: nearly all actives have a fitted effect of over 55% in size
Summary of the method: (§1)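 ATP-based viability (ATPlite), 1,000 cells/well, 16 h pre-incubation, 48 h compound at 37 C, 5% CO2, 15 min RT before read.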

HeLa = assay: as above; conditions: Gynecologic cancer cell panel viability, ATPlite luminescence, 48 h; series mostly up to 57.5 µM
Summary of the method: as §1

Hek293T = assay: as above; conditions: Gynecologic cancer cell panel viability, ATPlite luminescence, 48 h, control line for the selectivity index; series mostly up to 57.5 µM
Summary of the method: as §1

JEG-3 = assay: as above; conditions: Gynecologic cancer cell panel viability, ATPlite luminescence, 48 h; series mostly up to 57.5 µM
Summary of the method: as §1

OV90 = assay: as above; conditions: Gynecologic cancer cell panel viability, ATPlite luminescence, 48 h; series mostly up to 57.5 µM
Summary of the method: as §1

PA-1 = assay: as above; conditions: Gynecologic cancer cell panel viability, ATPlite luminescence, 48 h; series mostly up to 57.5 µM
Summary of the method: as §1

SKOV3 = assay: as above; conditions: Gynecologic cancer cell panel viability, ATPlite luminescence, 48 h; series mostly up to 57.5 µM
Summary of the method: as §1

Tov-21-G = assay: as above; conditions: Gynecologic cancer cell panel viability, ATPlite luminescence, 48 h; series mostly up to 57.5 µM
Summary of the method: as §1

Tov112D = assay: as above; conditions: Gynecologic cancer cell panel viability, ATPlite luminescence, 48 h; series mostly up to 57.5 µM
Summary of the method: as §1

[1] = Drug repurposing screens with cells derived from glioblastoma tumor samples (AID 1345199); conditions: GBM patient neurospheres viability, ATP luminescence, 48 h; also: nearly all actives have a fitted effect of over 40% in size; also: potency is read from the fitted curve at half-maximal effect
Summary of the method: (§2)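 Four patient lines of CD133+ GBM neurospheres were screened at several concentrations; hits were retested in those lines plus three slower-growing GBM lines, using 48-hour treatment and ATP-based viability.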

astro = assay: as above; conditions: viability, ATP luminescence, 48 h; series mostly up to 45.9 µM
Summary of the method: as §2

[2] = at 45.9 µM (top of the series), tumour line B
[3] = at 45.9 µM (top of the series), tumour line D
[4] = at 46.1 µM (top of the series), tumour line C

Structure (SMILES): COc1ccc2c3c1O[C@H]1C[C@@H](O)C=C[C@@]31CCN(C)C2
- Potency (Es-2): inactive
- Potency (HeLa): inactive
- Potency (Hek293T): inactive
- Potency (JEG-3): inactive
- Potency (OV90): inactive
- Potency (PA-1): inactive
- Potency (SKOV3): inactive
- Potency (Tov-21-G): inactive
- Potency (Tov112D): inactive

Structure (SMILES): CC1(C)NC2N(C1=O)c1ccccc1C2(O)CC(C(=O)O)n1cnc2ccccc2c1=O (stereo not given)
- Potency (Es-2): inactive
- Potency (HeLa): inactive
- Potency (Hek293T): inactive
- Potency (JEG-3): inactive
- Potency (OV90): inactive
- Potency (PA-1): inactive
- Potency (SKOV3): inactive
- Potency (Tov-21-G): inactive
- Potency (Tov112D): inactive

Structure (SMILES): COc1c(C)c(OCC=C(C)C)cc2c1C(=O)NC2=O
- Potency (Es-2): inactive
- Potency (HeLa): inactive
- Potency (Hek293T): inactive
- Potency (JEG-3): inactive
- Potency (OV90): inactive
- Potency (PA-1): inactive
- Potency (SKOV3): inactive
- Potency (Tov-21-G): inactive
- Potency (Tov112D): inactive

Structure (SMILES): COC(=O)c1cc(CN2CCN(C(=N)N)CC2)cc(C(=O)N2CCN(C(=O)c3ccc(C(=N)N)cc3)CC2)c1
- Potency (Es-2): inactive
- Potency (HeLa): inactive
- Potency (Hek293T): inactive
- Potency (JEG-3): inactive
- Potency (OV90): inactive
- Potency (PA-1): inactive
- Potency (SKOV3): inactive
- Potency (Tov-21-G): inactive
- Potency (Tov112D): inactive

Structure (SMILES): COC1CC(=O)CCC(C)OC(=O)CC1O (stereo not given)
- Potency (Es-2): inactive
- Potency (HeLa): inactive
- Potency (Hek293T): inactive
- Potency (JEG-3): inactive
- Potency (OV90): inactive
- Potency (PA-1): inactive
- Potency (SKOV3): inactive
- Potency (Tov-21-G): inactive
- Potency (Tov112D): inactive

Structure (SMILES): CCC(=O)NS(=O)(=O)c1ccc(-c2c(-c3ccccc3)noc2C)cc1
- Potency (Es-2): inactive
- Potency (HeLa): inactive
- Potency (Hek293T): inactive
- Potency (JEG-3): inactive
- Potency (OV90): inactive
- Potency (PA-1): inactive
- Potency (SKOV3): inactive
- Potency (Tov-21-G): inactive
- Potency (Tov112D): inactive
- activity, negative = cell killing [1, 2]: 0.0321%
- activity, negative = cell killing [1, 3]: 8.31%
- activity, negative = cell killing ([1]; at 46 µM (top of the series), tumour line A): -24%
- activity, negative = cell killing [1, 4]: -3.29%
- Potency (astro): inactive

Structure (SMILES): Nc1c(Br)cc(Br)cc1CNC1CCC(O)CC1 (stereo not given)
- Potency (Es-2): inactive
- Potency (HeLa): inactive
- Potency (Hek293T): inactive
- Potency (JEG-3): inactive
- Potency (OV90): inactive
- Potency (PA-1): inactive
- Potency (SKOV3): inactive
- Potency (Tov-21-G): inactive
- Potency (Tov112D): inactive
- activity, negative = cell killing [1, 2]: -15.5%
- activity, negative = cell killing [1, 3]: -18.1%
- activity, negative = cell killing [1, 4]: -10.6%
- Potency ([1]; tumour line A): 14.1 µM (active)

Structure (SMILES): CCC[C@@H]1C[C@@H](C(=O)N[C@@H]([C@H]2O[C@H](SC)[C@H](OP(=O)(O)O)[C@@H](O)[C@H]2O)[C@H](C)Cl)N(C)C1
- Potency (Es-2): inactive
- Potency (HeLa): inactive
- Potency (Hek293T): inactive
- Potency (JEG-3): inactive
- Potency (OV90): inactive
- Potency (PA-1): inactive
- Potency (SKOV3): inactive
- Potency (Tov-21-G): inactive
- Potency (Tov112D): inactive
- activity, negative = cell killing [1, 2]: -3.77% and -8.29%
- activity, negative = cell killing [1, 3]: -15.4% and -22.6%
- activity, negative = cell killing [1, 4]: -6.5% and -2.32%

Structure (SMILES): CC(C)C(=O)O[C@@H]1[C@@H](O)[C@@H](O[C@H]2O[C@H](CO)[C@@H](O)[C@H](O)[C@H]2O)O[C@H](CO)[C@H]1O
- Potency (Es-2): inactive
- Potency (HeLa): inactive
- Potency (Hek293T): inactive
- Potency (JEG-3): inactive
- Potency (OV90): inactive
- Potency (PA-1): inactive
- Potency (Tov-21-G): inactive
- Potency (Tov112D): inactive

Structure (SMILES): CC1CCC2(C(=O)OC3OC(COC4OC(CO)C(O)C(O)C4O)C(O)C(O)C3O)CCC3(C)C(=CCC4C5(C)CCC(O)C(C)(C(=O)O)C5CCC43C)C2C1(C)O (stereo not given)
- activity change, negative = cytotoxicity (Es-2): 5.49% [at 11.6 µM]
- activity change, negative = cytotoxicity (HeLa): -4.94% [at 11.6 µM]
- activity change, negative = cytotoxicity (Hek293T): 2.24% [at 11.6 µM]
- activity change, negative = cytotoxicity (JEG-3): 10.5% [at 11.6 µM]
- activity change, negative = cytotoxicity (OV90): 27% [at 11.6 µM]
- activity change, negative = cytotoxicity (PA-1): -0.862% [at 11.6 µM]
- activity change, negative = cytotoxicity (Tov-21-G): 6.67% [at 11.6 µM]
- activity change, negative = cytotoxicity (Tov112D): -8.14% [at 11.6 µM]

Structure (SMILES): CO/N=C(/C(=O)N[C@@H]1C(=O)N2C(C(=O)O)=C(CSC(=O)c3ccco3)CS[C@H]12)c1csc(N)n1
- Potency (Es-2): inactive
- Potency (HeLa): inactive
- Potency (Hek293T): inactive
- Potency (JEG-3): inactive
- Potency (OV90): inactive
- Potency (PA-1): inactive
- Potency (SKOV3): inactive
- Potency (Tov-21-G): inactive
- Potency (Tov112D): inactive

Structure (SMILES): CCOC(=O)c1ccc(N(C)c2csc(-c3ccccc3)n2)cc1
- Potency (Es-2): inactive
- Potency (HeLa): inactive
- Potency (Hek293T): inactive
- Potency (JEG-3): inactive
- Potency (OV90): inactive
- Potency (PA-1): inactive
- Potency (SKOV3): inactive
- Potency (Tov-21-G): inactive
- Potency (Tov112D): inactive

Structure (SMILES): O=C(O)Cc1nn(Cc2nc3cc(C(F)(F)F)ccc3s2)c(=O)c2nccnc12
- Potency (Es-2): inactive
- Potency (HeLa): inactive
- Potency (Hek293T): inactive
- Potency (JEG-3): inactive
- Potency (OV90): inactive
- Potency (PA-1): inactive
- Potency (Tov-21-G): inactive
- Potency (Tov112D): inactive

Structure (SMILES): COc1cc(O[C@@H]2O[C@H](CO)[C@@H](O)[C@H](O)[C@H]2O)c(CCC(=O)OC[C@H]2O[C@@H](Oc3cc(OC)c(C4OC(=O)C(C)(O)C4O)cc3CCC(=O)O)[C@H](O)[C@@H](O)[C@@H]2O)cc1C1OC(=O)C(C)(O)C1O (stereo not given in full)
- activity change, negative = cytotoxicity (Es-2): 12.3% [at 11.6 µM]
- activity change, negative = cytotoxicity (HeLa): 22.8% [at 11.6 µM]
- activity change, negative = cytotoxicity (Hek293T): -1.4% [at 11.6 µM]
- activity change, negative = cytotoxicity (JEG-3): -12.6% [at 11.6 µM]
- activity change, negative = cytotoxicity (OV90): -1.59% [at 11.6 µM]
- activity change, negative = cytotoxicity (PA-1): -4.41% [at 11.6 µM]
- activity change, negative = cytotoxicity (SKOV3): -20.1% [at 11.6 µM]
- activity change, negative = cytotoxicity (Tov-21-G): -4.07% [at 11.6 µM]
- activity change, negative = cytotoxicity (Tov112D): 3.59% [at 11.6 µM]
